For some assays here: Potency and affinity values are given separately. Active and inactive are the calls of the source. Unless noted, the rule behind the calls is not given here.
target: Protein kinase 7 (PK7), Plasmodium falciparum 3D7 (PF3D7_0213400) (UniProt Q7YTF7); assay: inhibition of Plasmodium PK7 catalytic activity – biochemical, TCAMS antimalarial set, Kinase-Glo luminescence (AID 1159587); conditions: recombinant PfPK7, Kinase-Glo ATP depletion luminescence
Sequence (Q7YTF7 1-343): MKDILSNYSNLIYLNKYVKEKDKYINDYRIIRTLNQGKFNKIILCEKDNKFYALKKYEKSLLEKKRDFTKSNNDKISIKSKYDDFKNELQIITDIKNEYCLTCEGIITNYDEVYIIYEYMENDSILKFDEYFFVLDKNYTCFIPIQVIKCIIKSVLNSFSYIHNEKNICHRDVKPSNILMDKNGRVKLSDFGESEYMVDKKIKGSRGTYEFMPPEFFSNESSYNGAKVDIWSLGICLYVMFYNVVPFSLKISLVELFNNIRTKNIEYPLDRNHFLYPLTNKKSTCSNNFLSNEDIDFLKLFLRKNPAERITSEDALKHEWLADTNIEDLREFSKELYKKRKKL

outcome, inactive:
COc1ccccc1C1CCN(C2CCC(NC(=O)/C=C/c3cc(F)cc(C(F)(F)F)c3)CC2)CC1 (stereo not given)
Cc1ccc(Nc2nccc(NCC(O)c3cccc(F)c3)n2)cc1 (stereo not given)
Cc1cccc2[nH]c(-c3ccc(-c4cccc(CN5CCN(c6ccc(C#N)cn6)CC5)c4)s3)nc12
Cc1ccc(NC(=O)NC2CCN(CCCCCNC(=O)/C=C/c3ccc(Cl)c(Cl)c3)CC2)cc1
NC(=Nc1nc(-c2ccccn2)cc2ccccc12)c1cccc(Cl)c1
CCC1CN2CCc3c([nH]c4ccccc34)C2CC1CC1=NCCc2c1[nH]c1ccc(OC)cc21 (stereo not given)
Cn1c(N)c(C(=O)CSc2nnc(-c3cccs3)n2Cc2ccccc2)c(=O)n(C)c1=O
Cc1cc(NC(=O)c2coc3cc(F)c(N4C[C@@H](C)N(C)[C@@H](C)C4)cc23)cnc1-c1ccc(C#N)cc1
N#Cc1cccc(C(=O)Nc2ccc(-c3nc4ccccc4[nH]3)cc2)c1
Cc1ccc(C(=O)Cn2nc(-c3ccc(C)c(S(=O)(=O)N4CCCCC4)c3)ccc2=O)cc1
COc1ccc2c(NN=C(C)c3ccccn3)cc(C)nc2c1
CCCCCCCNCc1c(O)ccc2c(CNCCCCCCC)c(O)ccc12
CCOc1ccc(C(C)NC(=O)C2COc3ccccc3O2)cc1OCC (stereo not given)
Cc1nc(C)c(CC(=O)Nc2ccc(-c3cccc(-c4nc5ccc(C(F)(F)F)cc5[nH]4)c3)cc2)s1
O=S(=O)(Nc1cc2c(cc1OCCCN1CCCCC1)CCNCC2)c1ccc(-c2ccc(Cl)cc2)cc1
Cc1ccccc1C1CCN(C2CCC(NC(=O)c3ccc(-c4ccccn4)s3)CC2)CC1 (stereo not given)
COc1ccc2nccc([C@@H](O)CN3CCC(NC(=O)Cn4nc(-c5ccc(C(F)(F)F)cc5)ccc4=O)CC3)c2c1
CS(=O)(=O)c1ccc(OCCCN(Cc2ccccc2C(F)(F)F)c2ccc(C#N)c(C(F)(F)F)c2)cc1
Cc1cc(=O)c(C2CCC(c3ccc(Cl)cc3)CC2)c(C)[nH]1 (stereo not given)
COc1cc(-c2cnc(N)c(-c3nc4ccccc4[nH]3)c2)cc(OC)c1OC
CC1(C)N=C(N)N=C(N)N1OCCOc1ccc2ccccc2c1
O=C(Nc1ccc(OC2CCN(Cc3ccccc3)CC2)c(Cl)c1)c1cccs1
CC(=O)c1ccc(NC(=O)C2c3ccccc3C(=O)N(CC(C)C)C2c2cccs2)cc1 (stereo not given)
COc1ccc2ncc(F)c(CCN3CCC(NCc4cnc5c(c4)NC(=O)CS5)CC3)c2c1
O=C(Nc1nc(-c2ccccn2)cc2ccccc12)c1cccc(Cl)c1
CN1CCCN(Cc2cccc(-c3cccc(NC(=O)c4cccc(C#N)c4)c3)c2)CC1
OC1(Cc2ccccc2)CCN(Cc2cccc(-c3c[nH]c4nc(NC5CCCC5)ncc34)c2)CC1
N#Cc1ccc(NC(=O)N2CCCN(CCCCCNC(=O)/C=C/c3ccc(Cl)c(Cl)c3)CC2)cc1
Nc1ncc(-c2ccc(Cl)c(Cl)c2)c(N)n1
O=C(c1ccc(O)c(-c2cc(Cl)cc(Cl)c2)c1)N(CCO)CCO
CC(=O)Nc1cccc(CNCc2ccc(-c3cnc(N4CCCC(C)(C)C4)nc3)cc2)c1
Cc1ccc(/C=C/C(=O)NC2CCC(N3CCC(c4ccccc4C)CC3)CC2)cc1C (stereo not given)
COc1ccc(OCCCON2C(N)=NC(N)=NC2(C)C)cc1
O=C(NCc1cccc(Cl)c1)c1ccc(CNC2CCN(Cc3ccccc3)CC2)cc1
CN(C)CCOc1ccc(-c2cc(-c3ccc(Cl)c(O)c3)c(-c3ccncc3)[nH]2)cc1
Fc1ccc2nc(-c3ccc(-c4ccc(CN5CCCCC5)cc4)s3)[nH]c2c1
Cc1cc(N2CCC(NS(=O)(=O)c3cccc4cccnc34)CC2)nc(Nc2cccc(C#N)c2)n1
Cc1cc(NC(=O)c2cccs2)ccc1OC1CCN(Cc2ccccc2)C1 (stereo not given)
Oc1ccc2[nH]c(-c3ccc(F)cc3F)nc2c1CN1CCC(O)(c2ccccc2)CC1
COc1cccc(NC(=O)[C@H](C(C)C)n2c(=O)[nH]c3ccccc3c2=O)c1

target: Calcium-dependent protein kinase 4 (Plasmodium falciparum (isolate 3D7)) (UniProt Q8IBS5); assay: PfCDPK4 kinase inhibitors, biochemical, TCAMS library (AID 1159588; cut-off not given, nearly all actives have IC50 up to about 0.91 µM); conditions: recombinant PfCDPK4, Kinase-Glo ATP depletion luminescence
Sequence (Q8IBS5 whole entry, looked up): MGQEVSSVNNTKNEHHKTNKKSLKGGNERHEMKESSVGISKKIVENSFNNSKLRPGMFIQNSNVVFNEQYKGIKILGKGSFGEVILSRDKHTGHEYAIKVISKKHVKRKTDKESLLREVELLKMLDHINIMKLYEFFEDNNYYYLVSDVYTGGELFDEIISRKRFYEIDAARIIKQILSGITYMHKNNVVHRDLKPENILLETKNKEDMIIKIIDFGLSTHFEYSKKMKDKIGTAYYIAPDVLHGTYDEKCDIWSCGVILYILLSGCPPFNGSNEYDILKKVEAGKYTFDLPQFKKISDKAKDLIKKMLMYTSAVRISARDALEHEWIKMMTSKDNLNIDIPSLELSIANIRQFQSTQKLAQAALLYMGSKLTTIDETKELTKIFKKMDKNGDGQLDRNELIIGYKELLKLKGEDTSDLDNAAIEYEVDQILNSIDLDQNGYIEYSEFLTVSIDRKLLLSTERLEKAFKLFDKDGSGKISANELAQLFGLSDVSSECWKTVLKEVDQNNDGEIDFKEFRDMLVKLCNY

outcome, inactive:
COc1ccccc1C1CCN(C2CCC(NC(=O)/C=C/c3cc(F)cc(C(F)(F)F)c3)CC2)CC1 (stereo not given)
Cc1ccc(Nc2nccc(NCC(O)c3cccc(F)c3)n2)cc1 (stereo not given)
Cc1cccc2[nH]c(-c3ccc(-c4cccc(CN5CCN(c6ccc(C#N)cn6)CC5)c4)s3)nc12
Cc1ccc(NC(=O)NC2CCN(CCCCCNC(=O)/C=C/c3ccc(Cl)c(Cl)c3)CC2)cc1
NC(=Nc1nc(-c2ccccn2)cc2ccccc12)c1cccc(Cl)c1
CCC1CN2CCc3c([nH]c4ccccc34)C2CC1CC1=NCCc2c1[nH]c1ccc(OC)cc21 (stereo not given)
Cn1c(N)c(C(=O)CSc2nnc(-c3cccs3)n2Cc2ccccc2)c(=O)n(C)c1=O
Cc1cc(NC(=O)c2coc3cc(F)c(N4C[C@@H](C)N(C)[C@@H](C)C4)cc23)cnc1-c1ccc(C#N)cc1
N#Cc1cccc(C(=O)Nc2ccc(-c3nc4ccccc4[nH]3)cc2)c1
Cc1ccc(C(=O)Cn2nc(-c3ccc(C)c(S(=O)(=O)N4CCCCC4)c3)ccc2=O)cc1
COc1ccc2c(NN=C(C)c3ccccn3)cc(C)nc2c1
CCCCCCCNCc1c(O)ccc2c(CNCCCCCCC)c(O)ccc12
CCOc1ccc(C(C)NC(=O)C2COc3ccccc3O2)cc1OCC (stereo not given)
Cc1nc(C)c(CC(=O)Nc2ccc(-c3cccc(-c4nc5ccc(C(F)(F)F)cc5[nH]4)c3)cc2)s1
O=S(=O)(Nc1cc2c(cc1OCCCN1CCCCC1)CCNCC2)c1ccc(-c2ccc(Cl)cc2)cc1
Cc1ccccc1C1CCN(C2CCC(NC(=O)c3ccc(-c4ccccn4)s3)CC2)CC1 (stereo not given)
COc1ccc2nccc([C@@H](O)CN3CCC(NC(=O)Cn4nc(-c5ccc(C(F)(F)F)cc5)ccc4=O)CC3)c2c1
CS(=O)(=O)c1ccc(OCCCN(Cc2ccccc2C(F)(F)F)c2ccc(C#N)c(C(F)(F)F)c2)cc1
Cc1cc(=O)c(C2CCC(c3ccc(Cl)cc3)CC2)c(C)[nH]1 (stereo not given)
COc1cc(-c2cnc(N)c(-c3nc4ccccc4[nH]3)c2)cc(OC)c1OC
CC1(C)N=C(N)N=C(N)N1OCCOc1ccc2ccccc2c1
O=C(Nc1ccc(OC2CCN(Cc3ccccc3)CC2)c(Cl)c1)c1cccs1
CC(=O)c1ccc(NC(=O)C2c3ccccc3C(=O)N(CC(C)C)C2c2cccs2)cc1 (stereo not given)
COc1ccc2ncc(F)c(CCN3CCC(NCc4cnc5c(c4)NC(=O)CS5)CC3)c2c1
O=C(Nc1nc(-c2ccccn2)cc2ccccc12)c1cccc(Cl)c1
CN1CCCN(Cc2cccc(-c3cccc(NC(=O)c4cccc(C#N)c4)c3)c2)CC1
OC1(Cc2ccccc2)CCN(Cc2cccc(-c3c[nH]c4nc(NC5CCCC5)ncc34)c2)CC1
N#Cc1ccc(NC(=O)N2CCCN(CCCCCNC(=O)/C=C/c3ccc(Cl)c(Cl)c3)CC2)cc1
Nc1ncc(-c2ccc(Cl)c(Cl)c2)c(N)n1
O=C(c1ccc(O)c(-c2cc(Cl)cc(Cl)c2)c1)N(CCO)CCO
CC(=O)Nc1cccc(CNCc2ccc(-c3cnc(N4CCCC(C)(C)C4)nc3)cc2)c1
Cc1ccc(/C=C/C(=O)NC2CCC(N3CCC(c4ccccc4C)CC3)CC2)cc1C (stereo not given)
COc1ccc(OCCCON2C(N)=NC(N)=NC2(C)C)cc1
O=C(NCc1cccc(Cl)c1)c1ccc(CNC2CCN(Cc3ccccc3)CC2)cc1
CN(C)CCOc1ccc(-c2cc(-c3ccc(Cl)c(O)c3)c(-c3ccncc3)[nH]2)cc1
Fc1ccc2nc(-c3ccc(-c4ccc(CN5CCCCC5)cc4)s3)[nH]c2c1
Cc1cc(N2CCC(NS(=O)(=O)c3cccc4cccnc34)CC2)nc(Nc2cccc(C#N)c2)n1
Cc1cc(NC(=O)c2cccs2)ccc1OC1CCN(Cc2ccccc2)C1 (stereo not given)
Oc1ccc2[nH]c(-c3ccc(F)cc3F)nc2c1CN1CCC(O)(c2ccccc2)CC1
COc1cccc(NC(=O)[C@H](C(C)C)n2c(=O)[nH]c3ccccc3c2=O)c1
